Shown are actives, neighbours in structure and some others; about 3.1% of the full set was active somewhere.
INS-1E GSIS act: GLuc luminescence reporter in INS-1E cells, primary screen for activators of glucose-dependent secretion of insulin. INS-1E GLuc reporter insulin secretion, 2-3 h. activation, % at 16.6 µM. 370,000 compounds, 0.61% hits;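 active = lowest replicate activation of at least 40%, so every replicate reaches that level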;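 note: 0% = median of neutral control wells and 100% = median of IBMX positive control wells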
RAD52 anneal inh: RAD52 DNA annealing inhibitors, primary screen, biochemical, FRET, single point, set 2; AID 651710, 2012; DNA repair protein RAD52 homolog (Homo sapiens), P43351; recombinant RAD52 DNA annealing, FRET fluorescence; inhibition, % at 18.7 µM; 360,000 compounds, 0.46% hits;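 active = every replicate showing at least 50% inhibition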
dFosB act: activators of delta FosB homodimer, primary screen, biochemical, fluorescence polarization, TAMRA-CDK5 oligo, single point | purified delta FosB; percent of positive-control signal above neutral wells | activation, % at 25 µM | 340,000 compounds, 0.99% hits;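 active = mean activation above about 17%, with every replicate also reaching it, limit read from the data, passing the limit was not always enough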
RAD54 branch: inhibitors of human RAD54 branch migration, primary screen, biochemical, fluorescence, single point | RAD54 Holliday junction branch migration, FAM/BHQ fluorescence | inhibition, % at 10.4 µM | AID 602329, 2012 | DNA repair and recombination protein RAD54-like (Homo sapiens), Q92698 | 360,000 compounds, 0.14% hits;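 active = mean normalized replicate activity at least 40 and at least half of replicates scoring 40 or more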;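 note: 0% = median of neutral control wells and 100% = median of positive control wells; inhibitors cause a drop in the FAM fluorescence signal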
MLL AF4-AF9 inh: inhibitors of AF4 peptide binding to AF9, primary screen, biochemical, AlphaScreen, biotin-AF4 peptide, FLAG-AF9, single point; Protein AF-9 (Homo sapiens), P42568; inhibition, % at 10 µM; 350,000 compounds, 0.47% hits; AID 651704, 2012;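 active = every replicate reaching a set inhibition limit, whatever the replicate mean, cut at about 25% in these data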;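 note: 0% = plate neutral control median and 100% = total signal loss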
Target sequence (P42568 whole entry, looked up): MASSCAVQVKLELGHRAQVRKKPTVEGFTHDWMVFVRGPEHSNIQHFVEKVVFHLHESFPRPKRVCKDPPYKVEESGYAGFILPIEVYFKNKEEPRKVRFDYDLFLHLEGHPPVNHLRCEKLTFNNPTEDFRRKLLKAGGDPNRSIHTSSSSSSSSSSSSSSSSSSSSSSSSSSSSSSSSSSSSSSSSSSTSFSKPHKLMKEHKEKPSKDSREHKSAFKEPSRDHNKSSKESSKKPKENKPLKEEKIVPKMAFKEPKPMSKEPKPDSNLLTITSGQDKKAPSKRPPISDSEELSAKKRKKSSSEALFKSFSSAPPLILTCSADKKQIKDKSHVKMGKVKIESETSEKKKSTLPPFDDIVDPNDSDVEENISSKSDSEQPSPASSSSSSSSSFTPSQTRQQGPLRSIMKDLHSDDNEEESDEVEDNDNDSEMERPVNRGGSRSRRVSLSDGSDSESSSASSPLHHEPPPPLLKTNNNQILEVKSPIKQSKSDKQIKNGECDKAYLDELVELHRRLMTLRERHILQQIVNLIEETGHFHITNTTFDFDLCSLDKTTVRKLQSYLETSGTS
DENV2 CPE: inhibitors of DENV2 cytopathic effect, primary screen, cell-based, plate reader, single concentration. 350,000 compounds, 1.7% hits. AID 651640, 2012. DENV2-infected cells, cytopathic effect rescue. CPE inhibition, % at 9.99 µM; in the data active = CPE inhibition above about 20%, passing the limit was not always enough; tested in BHK-21 cells;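 note: 0% = median of neutral control wells and 100% = median of positive control wells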
Starred values were filed as active, the others as inactive; ? = inconclusive; . = no result given; ! = repeats disagree.

SMILES	INS-1E GSIS act	RAD52 anneal inh	dFosB act	RAD54 branch	MLL AF4-AF9 inh	DENV2 CPE
C[C@@H]1CCCCO[C@H](CN(C)C(=O)NC2CCCCC2)[C@@H](C)CN([C@H](C)CO)C(=O)c2cc(NC(=O)Cc3ccccc3)ccc2O1	-11	-36	.	2	1	-3
O=C(C[C@@H]1CC[C@@H](NC(=O)c2ccncc2)[C@H](CO)O1)Nc1ccccc1	10	-3	.	-2	0	3
C[C@H]1CN([C@@H](C)CO)C(=O)c2cc(C#CCC3CCCC3)cnc2O[C@@H]1CN(C)C(=O)CN(C)C	-5	26	.	6	9	-2
Cc1cc(NC(=O)COC(=O)c2ccccc2O)no1	.	-2	5	-1	-2	1
O=C(CN1CCOCC1)NCC[C@@H]1CC[C@@H](NC(=O)Cc2ccccn2)[C@H](CO)O1	3	-47	.	-3	0	-2
COC(=O)CN(c1cc(Cl)ccc1OC)S(=O)(=O)c1ccc(OC)c(OC)c1	-20	-8	-7	-7	1	61*
COc1ccc(CC(=O)c2ccc(O)cc2O)cc1	2	-3	-4	-5	0	76*
CO[C@@H]1CN(C)C(=O)c2ccc(NC(=O)Nc3ccccc3)cc2OC[C@@H](C)N(C(C)=O)C[C@@H]1C	-6	-2	.	0	5	51*
C[C@@H]1CCCCO[C@H](CN(C)CC2CC2)[C@H](C)CN([C@@H](C)CO)C(=O)c2cc(NC(=O)c3ccccc3)ccc2O1	-7	52*	.	12	6	-4
C[C@@H]1CCCCO[C@@H](CN(C)C(=O)Nc2ccc(C(F)(F)F)cc2)[C@@H](C)CN([C@H](C)CO)C(=O)c2cc(NC(=O)c3ccncc3)ccc2O1	2	-50	.	.	-14	28*
C[C@@H]1CN([C@H](C)CO)C(=O)c2cc(NC(=O)CCCN(C)C)ccc2O[C@@H](C)CCCCO[C@H]1CN(C)S(=O)(=O)c1ccc(F)cc1	-9	20	.	13	11	17
O=C(c1ccc(F)cc1)N1CC(=O)N2[C@H](CO)[C@H](c3ccc(-c4ccccc4)cc3)[C@H]2C1	-9	-22	.	.	-2	24*
CC(C)CC1NC(=O)c2ccccc2-n2c1nc1ccccc1c2=O (stereo not drawn)	.	-18	.	.	-6	40*
N#CCc1nn2c(-c3ccccc3)ccnc2c1C#N	46*	-29	-25	3	-3	-1
Cc1ccc(C(=O)c2c3ccc([N+](=O)[O-])cc3[n+]([O-])n2CCCC(N)=O)cc1	-1	-21	-9	-4	.	70*
CCO[C@@H]1OC(C(=O)NCc2ccccc2)=C[C@H](c2coc3ccccc3c2=O)[C@H]1CCCO	-5	-12	-13	-5	4	47*
CCC[N+](CC#Cc1ccccc1)(CCC)CC(=O)c1ccc(Cl)cc1	-14	0	1	.	-8	46*
N#CCSc1ccccc1NC(=O)CN1C(=O)C(=O)N(Cc2ccccc2)C1=O	.	-36	-2	.	-3	41*
Cc1c(Cl)cccc1NC(=O)NCc1ccccn1	19	-6	-9	14	0	2
O=C(C[C@H]1C=C[C@H](NS(=O)(=O)c2ccccc2)[C@@H](CO)O1)NCc1ccc(Cl)c(Cl)c1	7	1	.	-1	-1	3
COc1cc2c(cc1OC)C1=C(C#N)CCC(=NC(=O)c3ccco3)N1CC2	75*	-7	-8	-4	-2	-8
COCC#Cc1ccc2c(c1)O[C@@H](CN(C)Cc1ccncc1)[C@@H](C)CN([C@H](C)CO)S2(=O)=O	9	-8	.	1	-1	-7
CCC(=O)Nc1ccc2c(c1)C(=O)N(C)C[C@H](OC)[C@@H](C)CN(C(=O)CC)[C@@H](C)CO2	-3	-5	.	7	1	63*
COc1ccccc1C(=O)Nc1ccc2c(c1)C(=O)N(C)C[C@@H](OC)[C@H](C)CN(CC1CC1)[C@H](C)CO2	-3	-2	.	2	3	-9
O=C(C[C@@H]1CC[C@@H]2[C@H](COC[C@H](O)CN2S(=O)(=O)c2ccc(F)cc2)O1)NCC1CCCCC1	-5	22	.	6	9	-1
SMILES	INS-1E GSIS act	RAD52 anneal inh	dFosB act	RAD54 branch	MLL AF4-AF9 inh	DENV2 CPE
C[C@H]1CN([C@@H](C)CO)C(=O)c2cc(NC(=O)Cc3cn(C)c4ccccc34)ccc2O[C@@H]1CN(C)CC1CC1	-17	16	.	.	19	-2
O=C(NCC1CCCO1)c1ccc(S(=O)(=O)Nc2ccccc2F)cc1 (stereo not drawn)	3	-12	2	.	-34	101*
CC(=O)c1cccc(NC(=O)c2noc3c2CCc2ccccc2-3)c1	1	-11	3	-2	-13	22*
Cc1cccc2[nH]c3c(N4CC=C(c5ccc(F)cc5)CC4)ncnc3c12	41*	-13	.	-1	0	-9
COc1cc(CN(C)Cc2cccc3ccccc23)cc([N+](=O)[O-])c1O	4	-12	2	-5	2	42*
COc1ccc(/C=C2\N=C(c3ccccc3)N(c3ccc(C(=O)O)cc3)C2=O)cc1OC	71*	-116	-5	-14	2	5
COc1ccc(CN(C)C[C@H]2Oc3ccc(NC(=O)c4ccncc4)cc3CC(=O)N([C@@H](C)CO)C[C@H]2C)cc1	-5	-10	.	4	-1	0
C[C@@H]1CN([C@@H](C)CO)C(=O)Cc2cc(N(C)C)ccc2O[C@@H]1CN(C)Cc1ccccc1	-3	-8	.	-1	8	4
Cc1ccc(S(=O)(=O)Nc2ccc3c(c2)C(=O)N([C@H](C)CO)C[C@H](C)[C@H](CN(C)CC2CCCCC2)OCCCC[C@@H](C)O3)cc1	-22	55*	.	-5	1	?
Cc1cc(C(=O)Nc2cccc3c2O[C@H](CN(C)C(=O)NC2CCCCC2)[C@@H](C)CN([C@H](C)CO)C3=O)n(C)n1	3	11	.	-6	-11	37*
